Out of some 2,100 compounds screened, about 320 (15%) were called active. Another 52% or so got no clear call; they are omitted. Calls follow the shape of the dose curve; as a rule, active = well fitted cell-killing curve with a large enough effect; inconclusive = small, poorly fitted or top-dose-only effect, or effect the other way; inactive = flat fitted curve, though single readings scatter. The list shows a part of the results.
% is scaled to controls: 0 for no effect and ±100 for the full control effect; potency is read from the fitted curve at half-maximal effect.

The nature of this assay: Viability Counterscreen for CMV-Luciferase Assay of Inhibitors of ATXN expression. Also: nearly all actives have a fitted effect of over 55% in size. Conditions: HEK-293 CMV-luciferase cells viability, protease fluorescence, 24 h; activity change, negative = cytotoxicity: at the top concentration. The essentials:
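Luminescence read-out: SteadyGlo added, 5 min RT, measured in CMV-luciferase HEK-293 cells after 24 hr compound treatment (several concentrations). Viability counterscreen: 25 uM Gly-Phe-7-amino-4-trifluoromethylcoumarin, 30 min at 37 degree C, fluorescence ex 405/em 540 nm.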
As for `CCN(CC)c1ccc(/C=C/c2cccc[n+]2C)c(OC)c1`, the Potency was 14.1 µM (active). In the case of `Cc1cc(C)n(CCC(=O)N/N=C/c2ccc(O)cc2O)n1`, the “activity change, negative = cytotoxicity” value was -20.7% (inactive). As for `CCn1c2ccccc2c2cc(NC(=O)COC(=O)Cc3cn4ccsc4n3)ccc21`, the “activity change, negative = cytotoxicity” value was 1.78% (inactive).

As to `COc1ccc(/C=C/C(O)=C2/C(=O)N(C)C3(C)CC2c2ccccc2O3)cc1` (stereo unspecified), the “activity change, negative = cytotoxicity” value is 0.775% [at 57.5 µM] (inactive). As for `Cc1cc(C)c2nc(N(CCCN(C)C)C(=O)c3ccc4c(c3)OCCO4)sc2c1`, the Potency is 31.6 µM (active).

In the case of `CCN(CC)CCNC(=O)CCc1c(C)nc2c(c(C)nn2-c2ccc(C)cc2)c1C`, the Potency is 3.55 µM (active).

For the compound `N#C/C(=C\C=C\c1ccccc1[N+](=O)[O-])C(=O)NCc1ccccc1`, the Potency is 3.16 µM (active). Turning to `Cc1cccc(/C=C/C(=O)c2ccc([N+](=O)[O-])o2)c1`, the Potency is 3.16 µM (active). With `Cn1c(SCc2ccc(C(C)(C)C)cc2)nnc1C1COc2ccccc2O1` (stereo unspecified), the “activity change, negative = cytotoxicity” value was -14.2% (inactive).

On to `N#Cc1c(Oc2ccc3ccccc3c2)sc(C(=O)c2ccccc2)c1N`, for which the “activity change, negative = cytotoxicity” value was -22.7% [at 57.5 µM] (inactive).

In the case of `Cc1ccc(N=Nc2ccc(O)c3ncccc23)cc1`, the Potency is 10 µM (active). As to `Cc1ccc2nc(NC(=O)CSCC(=O)OCC(=O)c3ccc(Br)cc3)sc2c1`, the “activity change, negative = cytotoxicity” value is 16.3% [at 57.5 µM] (inactive). For the compound `O=C(N/N=C/c1cc(Cl)cc([N+](=O)[O-])c1O)c1cccc(S(=O)(=O)N2CCOCC2)c1`, the “activity change, negative = cytotoxicity” value was -29.7% (inactive). Regarding `Cc1ccc(OCC(O)Cn2c(=N)n(CCN3CCCCC3)c3ccccc32)cc1` (stereo unspecified), the “activity change, negative = cytotoxicity” value was -17.3% [at 57.5 µM] (inactive). Consider `Cc1cc(C)cc(NC(=O)CCC(=O)Nc2cc(C)on2)c1`, for which the “activity change, negative = cytotoxicity” value was 16.8% (inactive). For `Cc1ccc(CN(C)C(=O)CN2C(=O)NC(c3ccccc3)(c3ccccc3)C2=O)c(C)c1`, the “activity change, negative = cytotoxicity” value is -27.6% (inactive). The same measure, in the same setting: in the case of `COc1ccc(N2CCN(c3cc(C)nc4ccc(OC)cc34)CC2)cc1` it was -27.2% (inactive). `COc1ccc(O)c(/C=N/NC(=O)c2ccc(N3CCCC3=O)cc2)c1`: the “activity change, negative = cytotoxicity” value is -7.9% [at 57.5 µM] (inactive). With `O=C(NC(c1ccccc1)c1ccc2ccccc2n1)C1CCN(CCOc2ccc(Cl)cc2Cl)CC1` (stereo unspecified), the Potency was 17.8 µM (active). In the case of `CCCCn1c(/C=N/Nc2nc3ccccc3[nH]2)nc2ccccc21`, the “activity change, negative = cytotoxicity” value was -17.7% (inactive). Turning to `CN(C)CCCN(C(=O)c1ccc(S(=O)(=O)N2CCCC2)cc1)c1nc2ccc(Br)cc2s1`, the Potency was 31.6 µM (active).

As for `Cc1ccc(-c2ccc(/C=N/c3ncn[nH]3)o2)cc1Cl`, the “activity change, negative = cytotoxicity” value is -27.7% (inactive).

For the compound `CS(=O)(=O)Nc1cccc(NC(=O)c2cccc3c(-c4cccc(C(N)=O)c4)coc23)c1`, the Potency was 17.8 µM (active).

Regarding `CCn1cc(C(=O)NCc2cccc(F)c2)c(=O)c2cc(F)c(N3CCN(C(=O)c4ccco4)CC3)cc21`, the Potency is 22.4 µM (active). As for `Cc1cc(/C=N/n2c(COc3ccccc3)nc3ccccc3c2=O)c(O)c([N+](=O)[O-])c1`, the Potency is 12.6 µM (active). On to `O=C(COC(=O)c1cc([N+](=O)[O-])ccc1N1CCOCC1)Nc1ccc(Cl)cn1`, for which the Potency was 14.1 µM (active).

As to `CCN1CCN(c2ccc(Cl)cc2NC(=O)c2ccc(-n3nc(C)cc3C)cc2)CC1`, the “activity change, negative = cytotoxicity” value was -12.5% [at 57.5 µM] (inactive).

Regarding `CNc1nc2c(N)ncnc2n1[C@H]1O[C@@H](CO)[C@H](O)[C@@H]1O`, the “activity change, negative = cytotoxicity” value is 1.58% (inactive). For the compound `O=C(CNC(=O)c1ccco1)N/N=C/c1cc(Br)ccc1O`, the “activity change, negative = cytotoxicity” value was -12.2% [at 57.5 µM] (inactive).

`O=C(N/N=C/c1ccc(O)cc1O)/C(=C/c1ccccc1)CCO`: the “activity change, negative = cytotoxicity” value was -27.3% (inactive). On to `O=[N+]([O-])c1ccc(O)c2ncccc12`, for which the Potency is 10 µM (active).

In the case of `O=c1c2c(nc3c(-c4ccc(Cl)cc4)c[nH]n13)CCC2`, the “activity change, negative = cytotoxicity” value was -20.6% (inactive). The same measure, in the same setting: the same measure for `CCN1CCN(Cc2ccc(NC(=O)c3ccc(C)c(NC(=O)c4nccnc4N)c3)cc2C(F)(F)F)CC1`: -25.1% [at 57.5 µM] (inactive). The same measure, in the same setting: in the case of `Cc1ccc(NS(=O)(=O)c2cc3c4c(cccc4c2)C(=O)NC3=O)cc1C` it was -14.4% (inactive); in that of `CC(=O)c1ccc(N2CCN(CC(O)COC(c3ccccc3)c3ccccc3)CC2)cc1` (stereo unspecified), -1.22% (inactive).

As to `COc1cc(OC)cc(-c2cc3nc(C)c(CCC(=O)NCc4ccccc4)c(C)n3n2)c1`, the “activity change, negative = cytotoxicity” value is 0.755% [at 57.5 µM] (inactive). For the compound `COc1ccc(-c2c[n+]3c4n2CCCCC4=C(c2ccc(Br)cc2)C3)cc1`, the “activity change, negative = cytotoxicity” value is -20% (inactive). On the same count and under the same terms, in the case of `Cc1ccc2c(Cl)cc(Cl)c(OCC(=O)Nc3cc(S(=O)(=O)N(C)C)ccc3C)c2n1` it was -8.55% (inactive). As for `O=C(NCC1CC1)c1ccc2c(c1)S(=O)(=O)c1cc(Cl)ccc1C2=O`, the “activity change, negative = cytotoxicity” value is -10.1% (inactive). With `COc1cc(/C=C/C(O)=C/C(=O)/C=C/c2ccc(O)cc2)ccc1O`, the “activity change, negative = cytotoxicity” value is -16.8% (inactive). Regarding `COC(=O)c1ccc(N2CCOCC2)c(NC(=O)Nc2cccc(OC)c2)c1`, the “activity change, negative = cytotoxicity” value is 7.26% (inactive).

In the case of `CO[C@@]12[C@@H]3N[C@@H]3CN1C1=C(C(=O)C(N)=C(C)C1=O)[C@@H]2COC(N)=O`, the “activity change, negative = cytotoxicity” value is 22.6% (inactive). The same measure, in the same setting: the same measure for `Cc1ccc(C(=O)CN2C(=O)c3ccccc3S2(=O)=O)cc1`: 1.75% (inactive); for `C/[N+]([O-])=C\c1cccc(OCCN2CCN(c3ncc(C(F)(F)F)cc3Cl)CC2)c1`: 6.84% (inactive). Same read-out and setting: the same measure for `CCOC(=O)N(C)c1c(CC)nc2c(OCc3ccccc3OC)cccn12`: 14.1% [at 57.5 µM] (inactive).

As to `COc1cccc(S(=O)(=O)NCc2ccc(C(=O)Nc3cccc(Cl)c3)cc2)c1`, the Potency is 15.8 µM (active). Turning to `CC(C)(CC(=O)N1CCN(c2ccc(Cl)cc2)CC1)CC1=NS(=O)(=O)c2ccccc2N1`, the “activity change, negative = cytotoxicity” value was -18.6% (inactive). For the compound `CC1(C)Cc2ccccc2C2=NNC(=O)C2=N1`, the Potency was 25.1 µM (active).

Take `NNC(=O)c1sc2cc(C(F)(F)F)cnc2c1-c1cccs1`: the “activity change, negative = cytotoxicity” value was -26.2% [at 57.5 µM] (inactive). Same read-out and setting: the same measure for `CCc1ccc(C(O)c2ncc(-c3cccc(C(F)(F)F)c3)[nH]2)cc1` (stereo unspecified): -1.52% [at 57.5 µM] (inactive); for `O=C(CNS(=O)(=O)c1ccc([N+](=O)[O-])cc1)N/N=C/c1ccc(O)cc1O`: -26.6% (inactive). On the same count and under the same terms, the same measure for `CCOc1ccc(/C=N/NC(=O)C(O)c2ccccc2)c(O)c1` (stereo unspecified): -21.2% (inactive). For `CN1CCN(c2nc(-c3ccccn3)nc3ccccc23)CC1`, the “activity change, negative = cytotoxicity” value was -17.1% [at 57.5 µM] (inactive). Take `Cc1ccc(C)c(N2CCN(C(=O)CCCCCn3c(=S)[nH]c4ccc(N5CCOCC5)cc4c3=O)CC2)c1`: the “activity change, negative = cytotoxicity” value was -23.9% (inactive). In the case of `CCCC(=O)N1CCCC(c2cc(C(=O)Nc3ccccc3)no2)C1` (stereo unspecified), the “activity change, negative = cytotoxicity” value is -9.15% [at 57.5 µM] (inactive). The same measure, in the same setting: the same measure for `O=C(CNC(=O)c1ccccc1O)N/N=C/c1cc(Br)ccc1OC(=O)/C=C/c1ccco1`: 13% (inactive). `Cc1[nH]n2c(=O)cc(C(C)(C)C)nc2c1-c1ccccc1`: the Potency was 11.2 µM (active). Consider `CCCc1cc(C(=O)Nc2ccc(C(=O)c3ccc(C)cc3)cc2)n(C)n1`, for which the “activity change, negative = cytotoxicity” value is -12.3% (inactive). On the same count and under the same terms, in the case of `Clc1c(Cl)c(Cl)c2n[nH]nc2c1Cl` it was 14.6% [at 57.5 µM] (inactive); in that of `CC(C)C(CCNCc1ccccn1)c1ccc(Cl)cc1` (stereo unspecified), 5.83% [at 57.5 µM] (inactive).

`CCOc1ccccc1NC(=O)N1CCC(c2nc3ccccc3[nH]2)CC1`: the “activity change, negative = cytotoxicity” value was -9.53% (inactive).

The record behind these values is PubChem BioAssay AID1745849 (National Center for Advancing Translational Sciences (NCATS), 2022).
